Experimental data published in PubChem BioAssay AID602182 (The Scripps Research Institute Molecular Screening Center, 2012).
The other results are listed elsewhere or left out. Values without a mark were called inactive. No rule for the calls is given here.

Assay: GFP fluorescence inhibitors and quenchers, dose response, artefact control for Rin1-Abl interaction inhibitor project, biochemical (AID 602182);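 also: ABL1-eGFP fusion protein alone without its RIN1 binding partner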
Details: GFP fluorescence interference/quenching counterscreen

Question: With `CN(Cc1c(F)cccc1Cl)C(=O)CNC(=O)c1ccc2c(c1)OCO2` as the molecule, how does the IC50 read?
Answer: > 67.6 µM

Question: Which IC50 does the source give for `Cc1ccccc1CN1C[C@@H]2C[C@@H](c3ccc4nsnc4c3)N3CCC[C@@]23C1=O` here?
Answer: > 67.5 µM

Question: With `CCOC(=O)N1CCN(C(=O)C2CCN(c3ncnc4c3sc3cccc(F)c34)CC2)CC1` as the molecule, how does the IC50 read?
Answer: > 67.6 µM

Question: Which IC50 does the source give for `CC(OC(=O)c1ccccc1NCCO)C(=O)Nc1ccnn1C(C)C` (stereo not drawn) here?
Answer: > 67.5 µM

Question: For `C[C@@H]1CN([C@H](C)CO)S(=O)(=O)c2ccc(C#C[C@@H](C)O)cc2O[C@@H]1CN(C)Cc1ccc(-c2ccccc2)cc1`, which IC50 is on record?
Answer: > 67.5 µM

Question: Which IC50 does the source give for `Nc1cc(=O)c2[nH]cnc2[nH]1` here?
Answer: > 67.7 µM

Question: For `C=CCn1c2ccccc2c2nnc(SCc3[nH]c(=O)[nH]c3C(=O)CCCCC(=O)OCC)nc21`, which IC50 is on record?
Answer: > 67.5 µM

Question: For `CN(C(=O)c1ccc(NC(=O)Cc2cccc(NC(=O)C3CCN(C(=O)c4ccccc4)CC3)c2)cc1)C1CC1`, which IC50 is on record?
Answer: > 67.6 µM
